Test results reported in the supplement of paper PMC7411054.

Assays:
Conditions in all cases: treatment time: 24 h
A549-ACTB-RAB5A [1] = assay: lowest phenotypically active concentration; higher = less potent
In short: (§1)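 Each of fifteen gene-edited A549, HepG2 and WPMY1 reporter lines, marked with BFP for segmentation and GFP and RFP/FusionRed, was treated in four wells at 0.3, 1, 3 or 9 µM for 24 h prior to live imaging. Normalisation of per-well live-cell features used solvent control wells. Deviation needed ≥3 of 4 wells beyond the 95th percentile of control Euclidean distances, and reproducibility needed a median replicate Pearson correlation above the 95th percentile of non-replicates. Both were required for phenotypic activity.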

A549-GM130-SQSTM1 [2] = assay: as above
In short: as §1

WPMY1-CANX-COX4 [3] = assay: as above
In short: as §1

WPMY1-GM130-SQSTM1 [4] = assay: as above
In short: as §1

A549-ACTB-RAB5A [5] = assay: phenotypically active (imaging signature differs from DMSO and reproducible) at any of 0.3-9 uM (binary (1 = active, 0 = inactive)); higher = active
In short: as §1

A549-CANX-COX4 = assay: as above
In short: as §1

A549-GM130-SQSTM1 [6] = assay: as above
In short: as §1

A549-TP53BP1-CLTA = assay: as above
In short: as §1

A549-TUBA1B-RELA = assay: as above
In short: as §1

HepG2-ACTB-RAB5A [7] = assay: as above
In short: as §1

HepG2-CANX-COX4 = assay: as above
In short: as §1

HepG2-GM130-SQSTM1 = assay: as above
In short: as §1

HepG2-TP53BP1-CLTA = assay: as above
In short: as §1

HepG2-TUBA1B-RELA = assay: as above
In short: as §1

WPMY1-ACTB-RAB5A = assay: as above
In short: as §1

WPMY1-CANX-COX4 [8] = assay: as above
In short: as §1

WPMY1-GM130-SQSTM1 [9] = assay: as above
In short: as §1

WPMY1-TP53BP1-CLTA = assay: as above
In short: as §1

WPMY1-TUBA1B-RELA = assay: as above
In short: as §1

HepG2-ACTB-RAB5A [10] = assay: lowest phenotypically active concentration; higher = less potent
In short: as §1

| Compound | lowest phenotypically active concentration (A549-ACTB-RAB5A [1]) | lowest phenotypically active concentration (A549-GM130-SQSTM1 [2]) | lowest phenotypically active concentration (WPMY1-CANX-COX4 [3]) | lowest phenotypically active concentration (WPMY1-GM130-SQSTM1 [4]) | phenotypically active (A549-ACTB-RAB5A [5]) | phenotypically active (A549-CANX-COX4) | phenotypically active (A549-GM130-SQSTM1 [6]) | phenotypically active (A549-TP53BP1-CLTA) | phenotypically active (A549-TUBA1B-RELA) | phenotypically active (HepG2-ACTB-RAB5A [7]) | phenotypically active (HepG2-CANX-COX4) | phenotypically active (HepG2-GM130-SQSTM1) | phenotypically active (HepG2-TP53BP1-CLTA) | phenotypically active (HepG2-TUBA1B-RELA) | phenotypically active (WPMY1-ACTB-RAB5A) | phenotypically active (WPMY1-CANX-COX4 [8]) | phenotypically active (WPMY1-GM130-SQSTM1 [9]) | phenotypically active (WPMY1-TP53BP1-CLTA) | phenotypically active (WPMY1-TUBA1B-RELA) | lowest phenotypically active concentration (HepG2-ACTB-RAB5A [10]) |
| --- | --- | --- | --- | --- | --- | --- | --- | --- | --- | --- | --- | --- | --- | --- | --- | --- | --- | --- | --- | --- |
| CC(=O)O[C@@H]1C[C@H]2C(C)(C)C(=O)C=C[C@]2(C)[C@H]2CC[C@@]3(C)[C@H](c4ccoc4)OC(=O)[C@H]4O[C@]43[C@@]21C [gedunin] | 3 µM | 9 µM | 9 µM | 9 µM | 1 (active) | 0 (inactive) | 1 (active) | 0 (inactive) | 1 (active) | 0 (inactive) | 1 (active) | 1 (active) | 1 (active) | 1 (active) | 1 (active) | 1 (active) | 1 (active) | 0 (inactive) | 0 (inactive) | – |
| CN1CCC(CN2c3ccccc3Sc3ccccc32)C1 (stereo not drawn) [methdilazine] | 9 µM | 3 µM | 9 µM | 3 µM | 1 (active) | 0 (inactive) | 1 (active) | 0 (inactive) | 1 (active) | 1 (active) | 0 (inactive) | 1 (active) | 1 (active) | 1 (active) | 1 (active) | 1 (active) | 1 (active) | 1 (active) | 1 (active) | 9 µM |
| CC(CN1c2ccccc2Sc2ccccc21)N(C)C (stereo not drawn) [promethazine] | 9 µM | 9 µM | – | 9 µM | 1 (active) | 0 (inactive) | 1 (active) | 0 (inactive) | 1 (active) | 1 (active) | 0 (inactive) | 1 (active) | 1 (active) | 1 (active) | 1 (active) | 0 (inactive) | 1 (active) | 1 (active) | 1 (active) | 9 µM |
| CCSc1ccc2c(c1)N(CCCN1CCN(C)CC1)c1ccccc1S2 [thiethylperazine] | 3 µM | 3 µM | 9 µM | 9 µM | 1 (active) | 0 (inactive) | 1 (active) | 0 (inactive) | 1 (active) | 1 (active) | 0 (inactive) | 1 (active) | 0 (inactive) | 1 (active) | 1 (active) | 1 (active) | 1 (active) | 1 (active) | 1 (active) | 9 µM |
| CN(C)CCCN1c2ccccc2CCc2ccc(Cl)cc21 [clomipramine] | 3 µM | 9 µM | 9 µM | 9 µM | 1 (active) | 0 (inactive) | 1 (active) | 0 (inactive) | 1 (active) | 1 (active) | 0 (inactive) | 0 (inactive) | 1 (active) | 1 (active) | 1 (active) | 1 (active) | 1 (active) | 1 (active) | 1 (active) | 9 µM |
